Laboratory results: PubChem BioAssay AID1159580 (chemical genetic matrix, 2015)
“And” between values parts separate entries of the source, which are not always exact repeats. Equal entries are not always repeated. About 2,000 (36%) of roughly 5,500 compounds were called active. Roughly 18% stayed inconclusive and do not appear here. Rule as the data show it: active = normalized growth mostly below about 0.91 (no sharp cut-off); inconclusive = no clear call, values can overlap the other calls; inactive = mostly above about 0.92. The list shows a part of the results.

Experiment: chemical genetic growth profiling, strain panel (AID 1159580);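 also: tested at 20 µM; growth read once vehicle control cultures reached saturation at 30 °C; 1 = growth at the plate median or of vehicle wells; lower values mean less growth of the strain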
Settings: S. cerevisiae deletion strains, growth OD

Measured: normalized growth

Cc1oncc1C(=O)Nc1ccc(C(F)(F)F)cc1
inactive: locus YAL013W, strain DEP1, stronger effect = lower value 1.03 and 0.94 | locus YAL021C, strain ccr4, stronger effect = lower value 1.05 | locus YAL026C, strain drs2, stronger effect = lower value 0.97 | locus YAL030W, strain snc1, stronger effect = lower value 0.979 | locus YAL040C, strain CLN3, stronger effect = lower value 0.918 | locus YBL061C, strain skt5, stronger effect = lower value 1.01 | locus YBR021W, strain FUR4, stronger effect = lower value 1.02 | locus YBR023C, strain chs3, stronger effect = lower value 0.979 | locus YBR171W, strain sec66, stronger effect = lower value 1.02 | locus YBR229C, strain ROT2, stronger effect = lower value 1.01 | locus YBR279W, strain paf1, stronger effect = lower value 1 | locus YCL011C, strain gbp2, stronger effect = lower value 0.919 | locus YCL016C, strain dcc1, stronger effect = lower value 0.981 | locus YCL029C, strain bik1, stronger effect = lower value 0.996 | locus YCL061C, strain MRC1 (second series), stronger effect = lower value 0.983 | locus YCL061C, strain MRC1, stronger effect = lower value 0.95 | locus YCL069W, strain vba3, stronger effect = lower value 0.982 | locus YCR088W, strain abp1, stronger effect = lower value 0.978 | locus YDL005C, strain med2, stronger effect = lower value 1.02 | locus YDL035C, strain GPR1, stronger effect = lower value 1.04 | locus YDL040C, strain nat1, stronger effect = lower value 0.99 | locus YDL074C, strain BRE1, stronger effect = lower value 1.01 | locus YDL101C, strain DUN1, stronger effect = lower value 1.02 | locus YDL134C, strain PPH21, stronger effect = lower value 1.04 | locus YDL185W, strain tfp1, stronger effect = lower value 0.993 | locus YDL192W, strain arf1, stronger effect = lower value 0.989 | locus YDR001C, strain nth1, stronger effect = lower value 0.986 | locus YDR069C, strain doa4, stronger effect = lower value 0.977 | locus YDR101C, strain arx1, stronger effect = lower value 0.991 | locus YDR137W, strain rgp1, stronger effect = lower value 1.03 | locus YDR150W, strain NUM1, stronger effect = lower value 1.01 | locus YDR162C, strain NBP2, stronger effect = lower value 1.03 | locus YDR195W, strain ref2 1.07 | locus YDR318W, strain mcm21, stronger effect = lower value 0.993 | locus YDR334W, strain swr1, stronger effect = lower value 0.991 | locus YDR335W, strain msn5, stronger effect = lower value 0.994 | locus YDR363W, strain ESC2, stronger effect = lower value 0.966 | locus YDR388W, stronger effect = lower value 1 | locus YDR392W, strain spt3, stronger effect = lower value 0.761 | locus YDR502C, strain sam2, stronger effect = lower value 0.996 | locus YEL003W, strain gim4, stronger effect = lower value 0.971 | locus YEL037C, strain rad23, stronger effect = lower value 1.01 | locus YEL061C, strain CIN8 (second series), stronger effect = lower value 0.998 | locus YEL061C, strain CIN8, stronger effect = lower value 1.01 | locus YER002W, strain NOP16, stronger effect = lower value 1.01 | locus YER015W, strain faa2, stronger effect = lower value 0.998 | locus YER016W, strain bim1, stronger effect = lower value 1.02 | locus YER110C, stronger effect = lower value 0.99 | locus YER111C, strain swi4, stronger effect = lower value 1.02 | locus YER155C, strain BEM2, stronger effect = lower value 1.03 | locus YER167W, strain BCK2, stronger effect = lower value 1.02 | locus YFR010W, strain ubp6, stronger effect = lower value 1.01 | locus YGL078C, strain dbp3, stronger effect = lower value 0.991 | locus YGL086W, strain mad1, stronger effect = lower value 0.989 | locus YGL167C, strain pmr1, stronger effect = lower value 1.01 | locus YGL173C, strain kem1, stronger effect = lower value 0.976 | locus YGL227W, strain vid30, stronger effect = lower value 0.97 | locus YGL248W, strain PDE1, stronger effect = lower value 1.02 | locus YGL253W, strain hxk2, stronger effect = lower value 0.997 | locus YGR078C, strain PAC10, stronger effect = lower value 1.02 | locus YGR135W, strain pre9, stronger effect = lower value 1 | locus YGR252W, strain gcn5, stronger effect = lower value 0.988 | locus YHR013C, strain ard1, stronger effect = lower value 1.13 | locus YHR027C, strain rpn1, stronger effect = lower value 0.992 | locus YHR030C, strain SLT2, stronger effect = lower value 1.02 | locus YHR079C, strain IRE1 (second series), stronger effect = lower value 0.98 | locus YHR094C, strain hxt1, stronger effect = lower value 0.99 | locus YHR129C, strain ARP1, stronger effect = lower value 1.01 | locus YHR142W, strain chs7, stronger effect = lower value 0.928 | locus YHR200W, strain rpn10, stronger effect = lower value 0.991 | locus YIL066C, strain RNR3, stronger effect = lower value 1.04 | locus YIL073C, strain SPO22, stronger effect = lower value 1 | locus YIL125W, strain kgd1, stronger effect = lower value 0.99 | locus YIR030C, strain dcg1, stronger effect = lower value 0.985 | locus YJL092W, strain hpr5, stronger effect = lower value 0.983 | locus YJL095W, strain BCK1 (second series), stronger effect = lower value 0.947 | locus YJL095W, strain BCK1, stronger effect = lower value 0.999 | locus YJL115W, strain asf1, stronger effect = lower value 1.01 | locus YJL134W, strain LCB3, stronger effect = lower value 1.02 | locus YJL154C, strain vps35, stronger effect = lower value 0.994 | locus YJL164C, strain tpk1, stronger effect = lower value 0.952 | locus YJL166W, strain qcr8, stronger effect = lower value 0.932 | locus YJL168C, strain set2, stronger effect = lower value 0.993 | locus YJL187C, strain SWE1 (second series), stronger effect = lower value 1.01 | locus YJR043C, strain POL32, stronger effect = lower value 1.05 | locus YKL009W, strain mrt4, stronger effect = lower value 0.997 | locus YKL068W, stronger effect = lower value 0.998 | locus YKL085W, strain MDH1 (second series), stronger effect = lower value 0.999 | locus YKL085W, strain MDH1, stronger effect = lower value 0.999 | locus YKL160W, strain elf1, stronger effect = lower value 0.96 | locus YKR001C, strain vps1, stronger effect = lower value 0.997 | locus YKR026C, strain gcn3, stronger effect = lower value 0.98 | locus YKR091W, strain srl3, stronger effect = lower value 0.995 | locus YLL001W, strain dnm1, stronger effect = lower value 0.954 | locus YLL026W, stronger effect = lower value 0.966 | locus YLL041C, strain sdh2, stronger effect = lower value 0.958 | locus YLR039C, strain RIC1, stronger effect = lower value 0.984 | locus YLR058C, strain SHM2, stronger effect = lower value 1.02 | locus YLR102C, strain apc9, stronger effect = lower value 0.983 | locus YLR221C, strain rsa3, stronger effect = lower value 0.962 | locus YLR258W, strain gsy2, stronger effect = lower value 0.947 | locus YLR262C, strain YPT6 (second series), stronger effect = lower value 1.03 | locus YLR262C, strain YPT6, stronger effect = lower value 1.01 | locus YLR268W, strain sec22, stronger effect = lower value 0.992 | locus YLR320W, strain mms22, stronger effect = lower value 0.889 | locus YLR330W, strain CHS5, stronger effect = lower value 1.02 | locus YLR342W, strain FKS1 (second series), stronger effect = lower value 1.04 | locus YLR342W, strain FKS1, stronger effect = lower value 0.952 | locus YLR357W, strain rsc2, stronger effect = lower value 0.947 | locus YLR370C, strain arc18, stronger effect = lower value 1.01 | locus YLR371W, strain rom2, stronger effect = lower value 0.982 | locus YLR384C, strain iki3, stronger effect = lower value 1 | locus YLR418C, strain cdc73, stronger effect = lower value 0.981 | locus YML016C, strain PPZ1, stronger effect = lower value 1.03 | locus YML032C, strain rad52, stronger effect = lower value 0.989 | locus YML120C, strain ndi1, stronger effect = lower value 0.979 | locus YML124C, strain tub3, stronger effect = lower value 0.988 | locus YMR058W, strain fet3, stronger effect = lower value 0.937 | locus YMR078C, strain ctf18, stronger effect = lower value 1 | locus YMR125W, strain sto1, stronger effect = lower value 0.984 | locus YMR129W, stronger effect = lower value 0.978 | locus YMR223W, strain ubp8, stronger effect = lower value 0.998 | locus YMR231W, strain pep5, stronger effect = lower value 1.01 | locus YMR263W, strain SAP30, stronger effect = lower value 1.02 | locus YMR307W, strain GAS1, stronger effect = lower value 1.16 and 0.976 | locus YNL067W, strain RPL9B, stronger effect = lower value 1 | locus YNL128W, strain TEP1, stronger effect = lower value 1.02 and 0.958 | locus YNL175C, strain NOP13, stronger effect = lower value 0.934 | locus YNL197C, strain WHI3, stronger effect = lower value 0.946 | locus YNL209W, strain ssb2, stronger effect = lower value 0.99 | locus YNL224C, strain SQS1, stronger effect = lower value 0.94 | locus YNL233W, strain BNI4, stronger effect = lower value 1 | locus YNL248C, strain rpa49, stronger effect = lower value 0.99 | locus YNL250W, strain rad50, stronger effect = lower value 0.98 | locus YNL271C, strain bni1, stronger effect = lower value 0.993 | locus YNL298W, strain CLA4, stronger effect = lower value 1.01 | locus YNL307C, strain MCK1, stronger effect = lower value 0.991 | locus YNL322C, strain KRE1 (second series), stronger effect = lower value 0.973 | locus YNR049C, strain mso1, stronger effect = lower value 0.992 | locus YNR052C, strain pop2, stronger effect = lower value 0.979 | locus YOL006C, strain TOP1, stronger effect = lower value 0.986 | locus YOL012C, strain htz1 1.17 | locus YOL147C, strain pex11, stronger effect = lower value 0.993 | locus YOR001W, strain rrp6, stronger effect = lower value 0.997 | locus YOR061W, strain CKA2, stronger effect = lower value 1.03 | locus YOR069W, strain VPS5, stronger effect = lower value 1.02 | locus YOR070C, strain gyp1, stronger effect = lower value 0.988 | locus YOR080W, strain dia2, stronger effect = lower value 1.01 | locus YOR083W, strain WHI5 (second series), stronger effect = lower value 0.891 | locus YOR083W, strain WHI5, stronger effect = lower value 0.952 | locus YOR106W, strain vam3, stronger effect = lower value 0.955 | locus YOR136W, strain idh2, stronger effect = lower value 0.982 | locus YOR144C, strain elg1, stronger effect = lower value 0.988 | locus YOR184W, strain ser1, stronger effect = lower value 1 | locus YOR265W, strain rbl2, stronger effect = lower value 0.979 | locus YOR270C, strain vph1, stronger effect = lower value 0.964 | locus YOR290C, strain snf2, stronger effect = lower value 0.957 | locus YOR316C, strain cot1, stronger effect = lower value 1 | locus YPL051W, strain arl3, stronger effect = lower value 0.987 | locus YPL055C, strain LGE1, stronger effect = lower value 1.02 | locus YPL078C, strain atp4, stronger effect = lower value 0.935 | locus YPL106C, strain sse1, stronger effect = lower value 0.972 | locus YPL240C, strain hsp82, stronger effect = lower value 0.992 | locus YPL241C, strain CIN2, stronger effect = lower value 1.01 and 0.971 | locus YPR119W, strain clb2, stronger effect = lower value 0.989 | locus YPR141C, strain kar3, stronger effect = lower value 0.991 | locus YPR163C, strain tif3, stronger effect = lower value 0.991 | locus YPR167C, strain met16, stronger effect = lower value 0.995 | strain wtn01, stronger effect = lower value 0.992
active: locus YBR009C, strain hhf1, stronger effect = lower value 0.901 | locus YBR231C, strain swc5, stronger effect = lower value 0.88 | locus YDR159W, strain sac3, stronger effect = lower value 0.754 | locus YDR297W, strain sur2, stronger effect = lower value 0.91 | locus YER155C, strain BEM2 (second series), stronger effect = lower value 0.733 | locus YGL240W, strain doc1, stronger effect = lower value 0.785 | locus YJL129C, strain trk1, stronger effect = lower value 0.869 | locus YLR027C, strain aat2, stronger effect = lower value 0.919 | locus YMR205C, strain PFK2, stronger effect = lower value 0.794 | locus YNL071W, strain lat1, stronger effect = lower value 0.858
